A short description of assay [1]: NCI Yeast Anticancer Drug Screen. Data for the rad50 strain (AID 155).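 Also: 0% = growth of vehicle-only cultures of the same strain.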 Conditions: S. cerevisiae rad50 strain growth inhibition, hits give high values. The method in brief:
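Cells are treated with compound, grown, and their growth is then scored against vehicle-only cultures of the same repair-deficient yeast strain.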

The nature of assay [2]: NCI Yeast Anticancer Drug Screen. Data for the mec2-1 strain (AID 157). The settings on record: S. cerevisiae mec2-1 strain, hits give high values. The method in brief:
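Using mec2-1 yeast: add compound, measure growth, express inhibition versus vehicle-treated cultures.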

A short description of assay [3]: NCI Yeast Anticancer Drug Screen. Data for the sgs1 mgt1 strain (AID 161).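 Also: 0% = growth of cultures given vehicle only.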 The settings on record: S. cerevisiae sgs1 mgt1 strain, hits give high values. A digest of the protocol:
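This yeast growth screen uses a strain with defined DNA-repair lesions; compound-treated growth is compared with vehicle-treated growth.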

Assay [4] can be described thus: NCI Yeast Anticancer Drug Screen. Data for the cln2 rad14 strain (AID 165).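 Also: 0% = growth equal to vehicle treated cultures.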 Conditions: S. cerevisiae cln2 rad14 strain, hits give high values. The method in brief:
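Yeast strain cln2 rad14, bearing defects in cell cycle control and DNA repair, serves as the test system; values reflect growth inhibition compared with vehicle.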

Assay [5] in a line: NCI Yeast Anticancer Drug Screen. Data for the bub3 strain (AID 167). Conditions: S. cerevisiae bub3 mutant strain, hits give high values. A digest of the protocol:
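Part of a panel of yeast mutants defective in DNA damage repair or cell cycle regulation. Each strain is grown with compound, and inhibition is calculated relative to solvent-treated cultures.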

A short description of assay [6]: NCI Yeast Anticancer Drug Screen. Data for the mlh1 rad18 strain (AID 175). Conditions: S. cerevisiae mlh1 rad18 strain growth inhibition, hits give high values. The method in brief: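 Steps: expose repair-defective yeast to compound; measure growth; express inhibition against vehicle-treated controls.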
[7] abbreviates: at 5.0 µM (retest, dose inferred, filed as 0.5).
Where [8] appears, read: at 50.0 µM (retest, dose inferred, filed as 5.0).

Structures are written as SMILES. About 79,000 compounds went through this panel and 15% of them were active in at least one assay; those are over-represented in the sample as a whole. Values without a mark were called inactive. Calls of active or inactive are those of the source. Rule as the data show it: active = growth inhibition above about 70%; inactive = the rest.

Turning to `Cc1cc(Cc2ccccc2Cl)ccc1O`, the growth inhibition in assay [1] (setting [7]) was -3%; in assay [1] (setting [8]), 99% (active); in assay [1] (at 50.0 µM), 99.2% (active); in assay [2] (setting [7]), -9%; in assay [2] (setting [8]) it was 100% (active); in assay [2] (at 50.0 µM), 99.6% (active). Further, the growth inhibition is -3% in assay [3] (setting [7]); 99% (active) in assay [3] (setting [8]); 99.5% (active) in assay [3] (at 50.0 µM); -17% in assay [4] (setting [7]); 99% (active) in assay [4] (setting [8]); 99% (active) in assay [4] (at 50.0 µM). Further, the growth inhibition in assay [5] (setting [7]) was -6%; in assay [5] (setting [8]) it was 98% (active); in assay [5] (at 50.0 µM) it was 99.4% (active); in assay [6] (setting [7]), -4%; in assay [6] (setting [8]), 100% (active); in assay [6] (at 50.0 µM) it was 95.5% (active).
On to `C[n+]1c2ccccc2cc2[nH]c3ccccc3c21`, for which the growth inhibition in assay [1] (setting [7]) was 84% (active); in assay [1] (setting [8]) it was 93% (active); in assay [1] (at 50.0 µM), 74% (active); in assay [2] (setting [7]) it was 86% (active); in assay [2] (setting [8]), 96% (active); in assay [2] (at 50.0 µM), 78.6% (active). Further, the growth inhibition was 89% (active) in assay [3] (setting [7]); 98% (active) in assay [3] (setting [8]); 79.7% (active) in assay [3] (at 50.0 µM); 63% in assay [4] (setting [7]); 75% (active) in assay [4] (setting [8]); 64.8% in assay [4] (at 50.0 µM). Moreover, the growth inhibition in assay [5] (setting [7]) was 84% (active); in assay [5] (setting [8]), 84% (active); in assay [5] (at 50.0 µM), 72.7% (active); in assay [6] (setting [7]), 90% (active); in assay [6] (setting [8]), 97% (active); in assay [6] (at 50.0 µM), 77.3% (active).
Turning to `C/C(=N\NC(=S)Nc1ccc(C)cc1)c1nc2ncccc2[nH]1`, the growth inhibition in assay [1] (setting [7]) is -9%; in assay [1] (setting [8]), 84% (active); in assay [1] (at 50.0 µM) it was 73.8% (active); in assay [2] (setting [7]), -6%; in assay [2] (setting [8]) it was 88% (active); in assay [2] (at 50.0 µM), 66.2%. For the same molecule, the growth inhibition in assay [3] (setting [7]) was 0%; in assay [3] (setting [8]), 84% (active); in assay [3] (at 50.0 µM) it was 66.3%; in assay [4] (setting [7]) it was -36%; in assay [4] (setting [8]), 91% (active); in assay [4] (at 50.0 µM), 64.5%. Also, the growth inhibition in assay [5] (setting [7]) was -21%; in assay [5] (setting [8]), 97% (active); in assay [5] (at 50.0 µM) it was 71.5% (active); in assay [6] (setting [7]), 4%; in assay [6] (setting [8]), 91% (active); in assay [6] (at 50.0 µM) it was 50.9%.
Consider `CC1=CC(=O)c2c(O)c3c(c(O)c2C1=O)C1C(O)C(C3=O)C23C(=O)c4c(O)c(C)cc(O)c4C(O)=C2C(=O)CC(O)C13` (stereo not given), for which the growth inhibition in assay [1] (setting [7]) was -27%; in assay [1] (setting [8]), 93% (active); in assay [1] (at 50.0 µM), 91.5% (active); in assay [2] (setting [7]), 7%; in assay [2] (setting [8]), 98% (active); in assay [2] (at 50.0 µM), 93.3% (active). For the same molecule, the growth inhibition in assay [3] (setting [7]) was -21%; in assay [3] (setting [8]), 96% (active); in assay [3] (at 50.0 µM), 92.7% (active); in assay [4] (setting [7]) it was 14%; in assay [4] (setting [8]), 97% (active); in assay [4] (at 50.0 µM), 91.3% (active). Further, the growth inhibition in assay [5] (setting [7]) is 12%; in assay [5] (setting [8]), 97% (active); in assay [5] (at 50.0 µM) it was 91.1% (active); in assay [6] (setting [7]), 9%; in assay [6] (setting [8]) it was 96% (active); in assay [6] (at 50.0 µM) it was 91.8% (active).
With `Cc1nn(C(=O)c2ccccc2O)c2c1C(c1ccc(O)cc1O)SC(N)=N2` (stereo not given), the growth inhibition is -31% in assay [1] (setting [7]); 28% in assay [1] (setting [8]); 46% in assay [1] (at 50.0 µM); -1% in assay [2] (setting [7]); 47% in assay [2] (setting [8]); 22.6% in assay [2] (at 50.0 µM). The growth inhibition in assay [3] (setting [7]) was -3%; in assay [3] (setting [8]), 24%; in assay [3] (at 50.0 µM) it was 42.5%; in assay [4] (setting [7]) it was 16%; in assay [4] (setting [8]), 27%; in assay [4] (at 50.0 µM) it was 41%. Also, the growth inhibition was 15% in assay [5] (setting [7]); 81% (active) in assay [5] (setting [8]); 71.7% (active) in assay [5] (at 50.0 µM); -4% in assay [6] (setting [7]); 54% in assay [6] (setting [8]); 48.2% in assay [6] (at 50.0 µM).
In the case of `CCCCCCCCCC(C)CC(=O)NCCCN(C)CCCCN(C)C` (stereo not given) (tested in a mixture with another compound), the growth inhibition in assay [1] (setting [7]) was -24%; in assay [1] (setting [8]), 67%; in assay [1] (at 50.0 µM) it was 88.8% (active); in assay [2] (setting [7]), 26%; in assay [2] (setting [8]) it was 68%; in assay [2] (at 50.0 µM) it was 80.2% (active). In addition, the growth inhibition in assay [3] (setting [7]) is 35%; in assay [3] (setting [8]), 93% (active); in assay [3] (at 50.0 µM), 87% (active); in assay [4] (setting [7]), 28%; in assay [4] (setting [8]), 27%; in assay [4] (at 50.0 µM) it was 62.1%. Besides, the growth inhibition is -17% in assay [5] (setting [7]); 86% (active) in assay [5] (setting [8]); 90.2% (active) in assay [5] (at 50.0 µM); 34% in assay [6] (setting [7]); 76% (active) in assay [6] (setting [8]); 82.3% (active) in assay [6] (at 50.0 µM).
Consider `CCN(CC)C1Oc2cc3c(cc2C(c2ccc(OC)cc2)C1C)OCO3` (stereo not given), for which the growth inhibition was 2% in assay [1] (setting [7]); 96% (active) in assay [1] (setting [8]); 82.3% (active) in assay [1] (at 50.0 µM); -38% in assay [2] (setting [7]); 96% (active) in assay [2] (setting [8]); 77.5% (active) in assay [2] (at 50.0 µM). The growth inhibition in assay [3] (setting [7]) is -48%; in assay [3] (setting [8]), 95% (active); in assay [3] (at 50.0 µM), 89.3% (active); in assay [4] (setting [7]), 1%; in assay [4] (setting [8]), 95% (active); in assay [4] (at 50.0 µM), 81% (active). Besides, the growth inhibition in assay [5] (setting [7]) is -34%; in assay [5] (setting [8]), 98% (active); in assay [5] (at 50.0 µM), 84.5% (active); in assay [6] (setting [7]), -14%; in assay [6] (setting [8]), 97% (active); in assay [6] (at 50.0 µM), 85.3% (active).
As for `COc1ccc(C2C3C(=O)OCCOC(=O)C3C2c2ccc(OC)c(OC)c2)cc1OC` (stereo not given), the growth inhibition in assay [1] (setting [7]) is 1%; in assay [1] (setting [8]) it was 49%; in assay [1] (at 50.0 µM), 12.5%; in assay [2] (setting [7]) it was 13%; in assay [2] (setting [8]), 51%; in assay [2] (at 50.0 µM) it was 17.2%. Moreover, the growth inhibition in assay [3] (setting [7]) is 4%; in assay [3] (setting [8]), 49%; in assay [3] (at 50.0 µM) it was 14.2%; in assay [4] (setting [7]), 21%; in assay [4] (setting [8]), 59%; in assay [4] (at 50.0 µM) it was 7.7%. In addition, the growth inhibition in assay [5] (setting [7]) was 15%; in assay [5] (setting [8]), 62%; in assay [5] (at 50.0 µM), 18.9%; in assay [6] (setting [7]) it was 15%; in assay [6] (setting [8]), 67%; in assay [6] (at 50.0 µM) it was 37.5%.
As to `Nc1nc(SCc2ccccc2)c2ncn(CCCl)c2n1`, the growth inhibition in assay [1] (setting [7]) was -3%; in assay [1] (setting [8]), 0%; in assay [1] (at 50.0 µM), 1.4%; in assay [2] (setting [7]), -4%; in assay [2] (setting [8]) it was 2%; in assay [2] (at 50.0 µM), 15.3%. Moreover, the growth inhibition was -9% in assay [3] (setting [7]); 1% in assay [3] (setting [8]); 17.6% in assay [3] (at 50.0 µM); -4% in assay [4] (setting [7]); -1% in assay [4] (setting [8]); 70.3% (active) in assay [4] (at 50.0 µM). Also, the growth inhibition in assay [5] (setting [7]) was -2%; in assay [5] (setting [8]) it was -7%; in assay [5] (at 50.0 µM) it was -2.15%; in assay [6] (setting [7]), -2%; in assay [6] (setting [8]) it was 3%; in assay [6] (at 50.0 µM) it was 20.9%.
As to `CCC(CC)C1(C(=O)OCCN(CC)CC)CCCCC1`, the growth inhibition was 1% in assay [1] (setting [7]); 48% in assay [1] (setting [8]); 72.5% (active) in assay [1] (at 50.0 µM); -1% in assay [2] (setting [7]); 13% in assay [2] (setting [8]); 5.8% in assay [2] (at 50.0 µM). Besides, the growth inhibition in assay [3] (setting [7]) was -2%; in assay [3] (setting [8]) it was 20%; in assay [3] (at 50.0 µM) it was 45%; in assay [4] (setting [7]), 2%; in assay [4] (setting [8]) it was 9%; in assay [4] (at 50.0 µM), 3.5%. For the same molecule, the growth inhibition in assay [5] (setting [7]) is -1%; in assay [5] (setting [8]) it was 48%; in assay [5] (at 50.0 µM), 73% (active); in assay [6] (setting [7]), 4%; in assay [6] (setting [8]), 32%; in assay [6] (at 50.0 µM), 43.2%.

The values above are taken from PubChem BioAssay (NCI).
